# From PubChem BioAssay (NCATS)
# Results filed as inconclusive are left out. A call without a number means that no potency is given here. Active and inactive are the calls of the source. Calls come from the whole dose curve; as a rule, active = well fitted cell-killing curve with a large enough effect; inconclusive = small, poorly fitted or top-dose-only effect, or effect the other way; inactive = no such curve, though single readings can be large or run the other way.
# Experiment: Quantitative High-Throughput drug screen in 47 multiple myeloma cell lines against the NCATS MIPE library collection: OCIMY7_PLB cell viability assay (AID 1918987); note: nearly all actives have a fitted effect of over 65% in size
# Conditions: OCI-MY7 myeloma viability, CellTiter-Glo ATP, 48 h; series mostly up to 45.8 µM
# In short: (§1)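 Plated at 500 cells per well, myeloma lines received MIPE 4.0 compounds by pin tool. Following 48 h culture at 37 °C, CellTiter-Glo luminescence gave viability relative to DMSO and media-only controls.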
# Potency is the fitted concentration of half-maximal effect.
row,Structure (SMILES),Potency
1,CC1COc2c(N3CCN(C)CC3)c(F)cc3c(=O)c(C(=O)O)cn1c23 (centres undefined),inactive
2,CN(CCOc1ccc(NS(C)(=O)=O)cc1)CCc1ccc(NS(C)(=O)=O)cc1,inactive
3,Clc1ccc(C(c2ccccc2Cl)C(Cl)Cl)cc1 (centres undefined),18.7 µM (active)
4,Fc1ccc([C@@H]2CCNC[C@H]2COc2ccc3c(c2)OCO3)cc1,inactive
5,Cn1ccc2cc3c(cc21)CCN3C(=O)Nc1cccnc1,20.9 µM (active)
6,CN1C2CCC1CC(OC(=O)C(CO)c1ccccc1)C2 (centres undefined),inactive
7,O=C(c1ccc(F)cc1)C1CCN(CCn2c(=O)[nH]c3ccccc3c2=O)CC1,inactive
8,O=c1c(O)c(-c2ccc(O)c(O)c2)oc2cc(O)cc(O)c12,11.8 µM (active)
9,Cc1cc(C(C)(C)C)cc(C)c1CC1=NCCN1,inactive
10,Nc1ccn([C@H]2CC[C@@H](CO)O2)c(=O)n1,13.2 µM (active)
11,Nc1c2c(nc3ccccc13)CCCC2,inactive
12,CCN1CCCC1CNC(=O)c1cc(S(=O)(=O)CC)c(N)cc1OC (centres undefined),inactive
13,C[C@H]1c2cccc(O)c2C(O)=C2C(=O)[C@]3(O)C(O)=C(C(N)=O)C(=O)[C@@H](N(C)C)[C@@H]3[C@@H](O)[C@@H]21,11.8 µM (active)
14,Clc1ccc2nsnc2c1NC1=NCCN1,inactive
15,NC12CC3CC(CC(C3)C1)C2,inactive
16,COc1cc2nc(N3CCN(C(=O)C4COc5ccccc5O4)CC3)nc(N)c2cc1OC (centres undefined),18.7 µM (active)

# Experiment: Quantitative High-Throughput drug screen in 47 multiple myeloma cell lines against the NCATS MIPE library collection: OCIMY5_PLB cell viability assay (AID 1918988); note: nearly all actives have a fitted effect of over 65% in size
# Conditions: OCI-MY5 myeloma viability, ATP luminescence, 48 h; series mostly up to 45.8 µM
# In short: as §1
row,Structure (SMILES),Potency
1,CCOC(=O)C(C)(C)Oc1ccc(Cl)cc1,inactive
2,CN1C(C(=O)Nc2ccccn2)=C(O)c2ccccc2S1(=O)=O,inactive
3,NCCc1cnc[nH]1,inactive
4,O=C(c1ccc(F)cc1)C1CCN(CCn2c(=O)[nH]c3ccccc3c2=O)CC1,26.4 µM (active)
5,CC(COc1ccccc1)N(CCCl)Cc1ccccc1 (centres undefined),26.4 µM (active)
6,OCCN(CCO)c1nc(N2CCCCC2)c2nc(N(CCO)CCO)nc(N3CCCCC3)c2n1,23.5 µM (active)
7,COc1ccccc1OCCNCC(O)COc1cccc2[nH]c3ccccc3c12 (centres undefined),18.7 µM (active)
8,Nc1c2c(nc3ccccc13)CCCC2,23.5 µM (active)
9,CCN1CCCC1CNC(=O)c1cc(S(=O)(=O)CC)c(N)cc1OC (centres undefined),inactive
10,C[C@H]1c2cccc(O)c2C(O)=C2C(=O)[C@]3(O)C(O)=C(C(N)=O)C(=O)[C@@H](N(C)C)[C@@H]3[C@@H](O)[C@@H]21,23.5 µM (active)
11,NC12CC3CC(CC(C3)C1)C2,0.0026 µM (active)
12,O=C(C1CCCCC1)N1CC(=O)N2CCc3ccccc3C2C1 (centres undefined),inactive
13,O=C1N(c2ccccc2)c2ccccc2C1(Cc1ccncc1)Cc1ccncc1,37.2 µM (active)

# Experiment: Quantitative High-Throughput drug screen in 47 multiple myeloma cell lines against the NCATS MIPE library collection: OPM1_PLB cell viability assay (AID 1918989); note: nearly all actives have a fitted effect of over 40% in size
# Conditions: CellTiter-Glo, 48 h; series mostly up to 45.8 µM
# In short: as §1
row,Structure (SMILES),Potency
1,CN(C)c1nc(N(C)C)nc(N(C)C)n1,inactive
2,CC1COc2c(N3CCN(C)CC3)c(F)cc3c(=O)c(C(=O)O)cn1c23 (centres undefined),inactive
3,CN1C2CCC1CC(OC(=O)C(CO)c1ccccc1)C2 (centres undefined),inactive
4,O=c1c(O)c(-c2ccc(O)c(O)c2)oc2cc(O)cc(O)c12,20.9 µM (active)
5,Nc1c2c(nc3ccccc13)CCCC2,inactive
6,COc1ccccc1OCC(O)CN1CCN(CC(=O)Nc2c(C)cccc2C)CC1 (centres undefined),inactive
7,CCN1CCCC1CNC(=O)c1cc(S(=O)(=O)CC)c(N)cc1OC (centres undefined),inactive
8,COc1ccc(C2CNC(=O)C2)cc1OC1CCCC1 (centres undefined),inactive
9,O=C1N(c2ccccc2)c2ccccc2C1(Cc1ccncc1)Cc1ccncc1,inactive
10,CC(C)(C)C(=O)Oc1ccc(S(=O)(=O)Nc2ccccc2C(=O)NCC(=O)O)cc1,inactive
